# Assay results from the supplement of paper PMC6135742.
# Structures can show the parent of a compound that is named as a salt. ± gives the standard deviation of the averaged measurements. Whole data set: some 2,600 compounds, median “MBP+ mature oligodendrocyte number relative to DMSO vehicle control” near -0.34, cut for the highest 2% near 13. The entries come from a sample that favours the highest values as a whole.
# System: jimpy (Plp1 jimpy) mouse iPSC-derived oligodendrocyte progenitor cells
# Test: MBP+ mature oligodendrocyte number relative to DMSO vehicle control (SDs above negative control mean); higher = more surviving jimpy oligodendrocytes (rescue)
# Settings: 10 µM; 3 days
# Description: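 Primary phenotypic screen of >3,000 bioactive compounds (Selleck L1700 and Sigma LO1280 libraries) at a single dose of 10 µM. Compounds were added to jimpy (Plp1 mutant) mouse iPSC-derived OPCs at the start of thyroid hormone-induced oligodendrocyte differentiation, one well per compound in 384-well plates. After 3 days cells were stained for MBP, Sox10 and DAPI and imaged with an Operetta system. MBP+ oligodendrocyte number and total cell number were expressed as the number of SDs above the mean of the DMSO negative control on the same plate (n=16 control wells per plate). Hits were defined as >=4 SD for oligodendrocytes and >=2 SD for total cells.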
row,SMILES,MBP+ mature oligodendrocyte number
1,CN1c2ccccc2C(=O)N2CCc3c([nH]c4ccccc34)C21 (stereo in doubt) [Evodiamine],-2.4
2,Cc1ccc(NCCCc2ccccc2)c(N)c1,< -6.35
3,CC(C)S(=O)(=O)N[C@H]1CCOC[C@@H]1c1ccc(-c2ccc(C#N)s2)cc1,-3.15
4,CO[C@@H](C(=O)N1Cc2[nH]nc(NC(=O)c3ccc(N4CCN(C)CC4)cc3)c2C1)c1ccccc1,-6.61
5,CC(=O)[C@H]1CC[C@H]2[C@@H]3C=CC4=CC(=O)CC[C@@]4(C)[C@@H]3CC[C@]12C [Dydrogesterone],0.153
6,CC(=O)[C@H]1CC[C@H]2[C@@H]3CCC4=CC(=O)CC[C@]4(C)[C@H]3CC[C@]12C [Progesterone],15.4 ± 7.2
7,C[C@]12C[C@H](O)[C@H]3[C@@H](CCC4=CC(=O)CC[C@@]43C)[C@@H]1CC[C@@H]2C(=O)CO [Corticosterone],1.49
8,O=C1NC(=O)c2c1c(-c1ccccc1)cc1[nH]c3ccc(O)cc3c21,< -3.97
9,CC1(C)NC(=O)N(c2ccc([N+](=O)[O-])c(C(F)(F)F)c2)C1=O [Nilutamide],-0.755
10,CNC(=O)c1ccc(N2C(=S)N(c3cnc(C#N)c(C(F)(F)F)c3)C(=O)C23CCC3)cc1F,5.74
11,CNC(=O)c1ccc(N2C(=S)N(c3ccc(C#N)c(C(F)(F)F)c3)C(=O)C2(C)C)cc1F [Enzalutamide (MDV3100)],16.6
12,N=C(N)SCCc1c[nH]cn1 [Imetit dihydrobromide],-0.363
13,O=C(Nc1cccnc1)c1cc(-c2ccnc(F)c2)ccc1OCc1ccccc1,-0.282
14,Cc1cc(-c2ccc(CC(=O)Nc3ccc(-c4cccnc4)cc3)cc2)ccn1,23.2
15,Cc1ccc(NC(=O)c2ccc(CN3CCN(C)CC3)cc2)cc1Nc1nccc(-c2cccnc2)n1 [Imatinib Mesylate (STI571)],-5.56
16,Cc1cc(-c2ncc(CC(=O)Nc3ccc(-c4cnccn4)cn3)cc2C)ccn1,13.8
17,Cc1ccc(NC(=O)c2ccc(CN3CCN(C)CC3)cc2)cc1Nc1nccc(-c2cccnc2)n1 [Imatinib (STI571)],-4.36
18,COC[C@H](NC(=O)c1cnc(C)s1)C(=O)N[C@@H](COC)C(=O)N[C@@H](Cc1ccccc1)C(=O)[C@@]1(C)CO1 [Oprozomib (ONX 0912)],-5.76
19,COc1cc2c(cc1O)[C@@H](Cc1ccc(O)c(Oc3ccc(C[C@@H]4c5cc(OC)c(OC)cc5CCN4C)cc3)c1)N(C)CC2 [Daurisoline],< -3.85
20,Nc1nc2c(ncn2[C@@H]2O[C@H](CO)[C@@H](O)[C@@H]2O)c(=O)[nH]1 [Ara-G hydrate],-0.925
21,Nc1ncnc2c1ncn2C1CCCC1 [9-cyclopentyladenine],-1.18

row,SMILES,MBP+ mature oligodendrocyte number
1,COc1cc2c(cc1-c1c(C)noc1C)ncc1[nH]c(=O)n([C@H](C)c3ccccn3)c12,< -6.01
2,Nc1nccc2c1ncn2[C@@H]1O[C@H](CO)[C@@H](O)[C@H]1O [3-deazaadenosine],-1.07
3,O=C1[C@H](CC[C@H](O)c2ccc(F)cc2)[C@@H](c2ccc(O)cc2)N1c1ccc(F)cc1 [Ezetimibe],2.95
4,O=C(CCCN1CCC(O)(c2ccc(Cl)cc2)CC1)c1ccc(F)cc1 [Haloperidol],2.36 ± 1.1
5,OC(CN1CCC(Cc2ccc(F)cc2)CC1)c1ccc(Cl)cc1 (stereo unspecified) [Eliprodil],13.4
6,CCN(CC)CCNC(=O)c1ccc(NS(C)(=O)=O)cc1 [Sematilide monohydrochloride monohydrate],-0.439
7,O=C(NCc1ccccc1)c1csc(Nc2ccncn2)n1 [Thiazovivin],-3.47
8,CCCCNc1ncc(-c2ccc(CN3CCOCC3)cn2)c(NC2CCC(O)CC2)n1 (stereo unspecified),-4.15
9,O=C1c2ccccc2C(=O)c2c(NCCc3ccc(O)cc3)ccc(NCCc3ccc(O)cc3)c21,-4.41
10,Cc1ccc(C(=O)C(C)CN2CCCCC2)cc1 (stereo unspecified) [Tolperisone HCl],5.05
11,Cc1ccc(C(=O)Cn2c3c(sc2=N)CCCC3)cc1 [Pifithrin-? (PFT?)],17
12,S=c1[nH]c(-c2ccccc2)cn1-c1ccccc1,2.54
13,CN(C)c1ccc(/C=C2/C(=O)Nc3ccccc32)cc1,0.789
14,O=c1cc(-c2ccccc2)oc2cc(O)cc(O)c12 [Chrysin],4.59
15,CCN(CC)CCNC(=O)c1cc(Cl)c(N)cc1OC [Metoclopramide hydrochloride],0.304
16,COc1cc(N)c(Cl)cc1C(=O)OCCN1CCCCC1,-3.81
17,CCOc1cc(N)c(Cl)cc1C(=O)NCC1CN(Cc2ccc(F)cc2)CCO1 (stereo unspecified) [Mosapride Citrate],23
18,C[C@H]1O[C@@H](Oc2c(-c3cc(O)c(O)c(O)c3)oc3cc(O)cc(O)c3c2=O)[C@@H](O)[C@@H](O)[C@@H]1O [Myricitrin],0.507
19,Nc1ccc(-c2ccc3ccccc3n2)cc1 [BF-170 hydrochloride],0.146
20,O=C(/C=C/c1ccc(O)c(O)c1)c1ccc(O)cc1O [Butein],-4.58
21,O=C(Cc1ccc(-c2ccc(OCCN3CCOCC3)cc2)cn1)NCc1ccccc1,-5.77

row,SMILES,MBP+ mature oligodendrocyte number
1,CCCCOc1ccc(C(=O)CCN2CCCCC2)cc1 [Dyclonine HCl],-1.91
2,CCCCOc1ccc(OCCCN2CCOCC2)cc1 [Pramoxine HCl],14.3
3,CC[C@@H]1C(=O)N(C)c2cnc(Nc3ccc(C(=O)N[C@H]4CC[C@H](N5CCN(CC6CC6)CC5)CC4)cc3OC)nc2N1C(C)C [Volasertib (BI 6727)],< -4.81
4,COCCCOc1ccnc(C[S+]([O-])c2nc3ccccc3[nH]2)c1C (stereo unspecified) [Rabeprazole sodium],1.61
5,Cc1c(OCC(F)(F)F)ccnc1C[S@@+]([O-])c1nc2ccccc2[nH]1 [Dexlansoprazole],17.2
6,Cc1c(OCC(F)(F)F)ccnc1C[S+]([O-])c1nc2ccccc2[nH]1 (stereo unspecified) [Lansoprazole],7.5 ± 4.5
7,O=C(NCCCNc1nc(Nc2cccc(NC(=O)N3CCCC3)c2)ncc1I)c1cccs1,-6.61
8,NCCCCC(=O)O [5-Aminovaleric acid hydrochloride],-1.14
9,O=C(/C=C/c1ccccc1)NC(NC(=S)Nc1cccc2cccnc12)C(Cl)(Cl)Cl (stereo unspecified) [Salubrinal],19
10,O=C(C=Cc1ccccc1)NC(NC(=S)Nc1ccc(Cl)cc1)C(Cl)(Cl)Cl (stereo unspecified),-0.386
11,O=C(Nc1cccc2cccnc12)c1ccc(N2C(=O)[C@@H]3[C@H](C2=O)[C@@H]2C=C[C@H]3C2)cc1 [IWR-1-endo],-3.56
12,N=C(N)Nc1ccc(C(=O)Oc2ccc3cc(C(=N)N)ccc3c2)cc1 [Nafamostat Mesylate],-3.03
13,NC1CONC1=O (racemic) [DL-Cycloserine],0.353
14,O=C(Nc1cccnc1)N1CCC(Cc2cccc(Oc3ccc(C(F)(F)F)cn3)c2)CC1,19.5
15,O=C(Nc1cccnc1)N1CCC(Cc2cccc(Oc3ccc(C(F)(F)F)cn3)c2)CC1 [PF 3845 hydrate],10.1
16,O=C(Nc1ccccc1Br)N[C@@H]1CCN(c2ccc(C(F)(F)F)cn2)C1,1.22
17,Cn1ccc2cc3c(cc21)CCN3C(=O)Nc1cccnc1,0.574
18,Nc1nccc(Oc2ccc(NC(=O)c3c[nH]cc(-c4ccc(F)cc4)c3=O)cc2F)c1Cl,7.17
19,C[C@@H](O[C@H]1OCCN(Cc2nn(P(=O)(O)O)c(=O)[nH]2)[C@H]1c1ccc(F)cc1)c1cc(C(F)(F)F)cc(C(F)(F)F)c1 [Fosaprepitant dimeglumine salt],-2.44
20,CN1CC(=O)N=C1NC(=O)Nc1cccc(Cl)c1 [Fenobam],-0.794
21,Nc1nc2c(c(=O)[nH]1)C[C@@H](CCc1ccc(C(=O)N[C@@H](CCC(=O)O)C(=O)O)cc1)CN2 [Lometrexol hydrate],0.225

row,SMILES,MBP+ mature oligodendrocyte number
1,CCn1cc(-c2ccnc3[nH]c(-c4cccc(CN(C)C)c4)cc23)c(-c2ccc(NC(=O)N(C)C)cc2)n1,-5.93
2,CN(C)C(=O)c1ccc(S(=O)(=O)c2ccc(NC(=O)[C@@](C)(O)C(F)(F)F)c(Cl)c2)cc1,19.5
3,C[C@H](Oc1cc(-c2cnn(C3CCNCC3)c2)cnc1N)c1c(Cl)ccc(F)c1Cl [(S)-crizotinib],-4.58
4,Cc1ccc(Nc2c(F)cccc2Cl)c(CC(=O)O)c1 [Lumiracoxib],0.263
5,CN1CCC(=C2c3ccccc3CCc3sccc32)CC1 [Pizotifen Malate],-6.09
6,Clc1ccccc1CN1CCc2sccc2C1 [Ticlopidine HCl],18.4
7,COC(=O)[C@H](c1ccccc1Cl)N1CCc2sccc2C1 [Clopidogrel],1.42
8,COC(=O)C1=C(C)NC(C)=C(C(=O)OC)C1c1cccc(NC(=O)NCCCN2CCC(c3cccc(OC)c3)CC2)c1,< -3.85
9,CCc1nc(N)nc(N)c1-c1ccc(Cl)cc1 [Pyrimethamine],49
10,C[n+]1cccc(C(N)=O)c1 [1-Methylnicotinamide chloride],-0.176
11,N#CC[C@H](C1CCCC1)n1cc(-c2ncnc3[nH]ccc23)cn1,2.47
12,c1ccc(-c2[nH]ncc2-c2ccnc3ccccc23)nc1,-2.12
13,CCN(CC)CC#CCOC(=O)C(O)(c1ccccc1)C1CCCCC1 (stereo unspecified) [Oxybutynin Chloride],13.5
14,CCN(CC)CC#CCOC(=O)C(O)(c1ccccc1)C1CCCCC1 (stereo unspecified) [Oxybutynin chloride],29.7
15,CCCC(C(=O)OCCN(CC)CC)(c1ccccc1)c1ccccc1 [SKF-525A hydrochloride],-3.42
16,CCN(CC)CCOC(=O)C(c1ccccc1)c1ccccc1 [Adiphenine HCl],0.0731
17,Cc1cc2nc(NCCCO)n(CC(=O)c3cc(C(C)(C)C)c(O)c(C(C)(C)C)c3)c2cc1C,-4
18,CC[C@H](NC(=O)[C@H](C)NC)C(=O)N1C[C@@H](O)C[C@H]1Cc1c(-c2[nH]c3cc(F)ccc3c2C[C@@H]2C[C@H](O)CN2C(=O)[C@H](CC)NC(=O)[C@H](C)NC)[nH]c2cc(F)ccc12 [Birinapant],-5.76
